# Sampled rows, rich in hits. Any-hit rate of the full collection: about 3.4%.
# RE007 growth inh: qHTS Assay for Inhibitors of the HIV-1 protein Vpr | S. pombe RE007 Vpr strain, BacTiter-Glo ATP luminescence, 24 h | Potency, µM (series often up to 92.2 µM), hits mostly inhibitors | actives 0.21% (n = 360,000); active means well fitted falling curve with a large enough effect; inconclusive means small, poorly fitted or top-dose-only effect; inactive means no such curve, though single readings can be large or run the other way; further: nearly all actives have a fitted effect of over 50% in size
#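 Fission yeast RE007 carrying one integrated HIV-1 vpr copy, seeded at OD 0.01 in PMG+AL medium with 23 nL pinned compound. Grown 24 h at 30 degrees; viability read by BacTiter-Glo luminescence after 5 min.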
# Sm TGR block: qHTS Assay for the Inhibitors of Schistosoma Mansoni Peroxiredoxins; Potency, µM (titrated, usually from 114 µM), usual class: inhibitors; actives 3% (n = 360,000); purified TGR, DTNB reduction, TNB absorbance 405 nm; Schistosoma mansoni thioredoxin glutathione reductase (TGR), Q962Y6; further: nearly all actives have a fitted effect of over 60% in size
#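 TGR 20 nM + NADPH 100 uM (dispensed conc.), cpd preinc 15 min RT; start with NADPH (500 uM addition) then DTNB (15 mM addition). Kinetic TNB absorbance, 405 nm filter. Four-parameter Hill fit across titration.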
# AmpC inh detg: qHTS Inhibitors of AmpC Beta-Lactamase (assay with detergent) | P00811 | Potency, µM (series often up to 114 µM), actives largely listed as inhibitors | AID 485294, 2010 | AmpC hydrolysis of nitrocefin, absorbance 480 nm, 0.01% Triton | actives 0.041% (n = 370,000); further: nearly all actives have a fitted effect of over 25% in size
# Target sequence (P00811 whole entry, looked up): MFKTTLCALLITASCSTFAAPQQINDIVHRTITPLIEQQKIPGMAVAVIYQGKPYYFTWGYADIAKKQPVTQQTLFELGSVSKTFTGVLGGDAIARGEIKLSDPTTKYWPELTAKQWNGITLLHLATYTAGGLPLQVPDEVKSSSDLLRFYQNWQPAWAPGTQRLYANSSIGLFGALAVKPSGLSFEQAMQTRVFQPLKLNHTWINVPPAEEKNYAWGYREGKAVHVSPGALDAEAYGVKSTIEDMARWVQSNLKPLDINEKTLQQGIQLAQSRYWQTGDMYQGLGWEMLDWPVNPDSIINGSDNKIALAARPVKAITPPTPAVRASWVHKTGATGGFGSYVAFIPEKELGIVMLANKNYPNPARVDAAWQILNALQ
#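 20 mM phosphate pH 7.0 + 0.01% (detergent screen) or 0.0001% Triton X-100; 5.3 nM AmpC reagent; cpd preinc 15 min RT; nitrocefin (800 uM stock) to start; A480 q20 s × 4 min; Activity was normalised to no-enzyme and no-compound control wells.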
# AmpC no deterg: qHTS Inhibitors of AmpC Beta-Lactamase (assay without detergent) | AmpC nitrocefin hydrolysis, absorbance 480 nm, 0.0001% Triton | Potency, µM (titrated, usually from 57.1 µM), hits mostly inhibitors | actives 0.52% (n = 330,000) | P00811; further: nearly all actives have a fitted effect of over 20% in size
#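 20 mM phosphate pH 7.0 + 0.01% (detergent screen) or 0.0001% Triton X-100; 5.3 nM AmpC reagent; cpd preinc 15 min RT; nitrocefin (800 uM stock) to start; A480 q20 s × 4 min; Activity was normalised to no-enzyme and no-compound control wells.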
# Giardia FBPA inh: qHTS Assay for Inhibitors of Fructose-1,6-bisphosphate Aldolase from Giardia Lamblia; actives 0.71% (n = 290,000); AID 2451, 2010; Potency, µM (series often up to 59.6 µM), actives largely listed as inhibitors; purified Giardia FBPA; further: nearly all actives have a fitted effect of over 55% in size
# Target sequence (A8B2U2 whole entry, looked up): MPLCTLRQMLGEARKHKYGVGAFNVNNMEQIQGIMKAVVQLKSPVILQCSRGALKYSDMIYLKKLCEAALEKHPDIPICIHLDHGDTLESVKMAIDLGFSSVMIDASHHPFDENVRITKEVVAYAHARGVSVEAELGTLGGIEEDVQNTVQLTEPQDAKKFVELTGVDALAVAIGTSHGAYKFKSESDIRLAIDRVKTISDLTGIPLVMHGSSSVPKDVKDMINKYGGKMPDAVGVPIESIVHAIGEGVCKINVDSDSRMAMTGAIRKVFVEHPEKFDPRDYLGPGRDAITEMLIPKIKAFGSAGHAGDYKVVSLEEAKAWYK
#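 40 nM FBPA preincubated 10 min at RT with compound (up to 57.5 uM final), then substrate plus GAPDH/TPI/NAD/arsenate coupling and diaphorase/resazurin added. Fluorescence read after 20 min at RT, 525/598 nm.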
# Numbers stand for hits; 0 = inactive; ? = inconclusive; - = no result given; [ ] = dose if it differs, or a comment. Unless noted, the call rests on the fitted dose curve; in most records, active means well fitted curve in the direction sought with a large enough effect; inconclusive means small, poorly fitted or top-dose-only effect, or another doubt; inactive means no such curve, though single readings can be large; an effect the other way counts as inactive or inconclusive.
SMILES,RE007 growth inh,Sm TGR block,AmpC inh detg,AmpC no deterg,Giardia FBPA inh
Cc1cc(C)cc(N2C(=O)c3nccnc3C2=O)c1,0,0,0,0,0
CC1(c2nnc(Cc3ccccc3)o2)CC(c2ccc([N+](=O)[O-])cc2)=NO1 (stereo not given),0,6.31µM,0,0,0
O=c1[nH]c2ccc(N=Cc3c(O)ccc4cc(Br)ccc34)cc2[nH]1,0,31.6µM,0,0,0
Cc1ccccc1OCc1nc2ccccc2c(=O)n1/N=C/c1ccco1,0,40µM,0,0,0
CC(C)CC1NC(=O)c2cccnc2-n2c1nc1cc(F)c(F)cc1c2=O (stereo not given),0,-,-,-,-
O=C(NCc1ccoc1)c1ccc(NC(=O)c2ccccc2Cl)cc1,0,35µM,0,0,0
CCOc1cccc(OCCn2cnc3ccccc3c2=O)c1,0,0,0,0,0
O=C(Nc1ccccc1F)C1CCCN(S(=O)(=O)c2ccccc2)C1 (stereo not given),0,0,?,0,0
Cc1ccccc1Nc1nc(N)nc(COC(=O)/C=C/c2ccco2)n1,0,13µM,?,0[11.4 µM],0
CCCCn1c(N)c(N(CCOC)C(=O)COc2ccc(C(C)=O)cc2)c(=O)[nH]c1=O,0,0,0,0,-
CCc1nnc(NS(=O)(=O)c2ccc(NC(=S)NC(=O)c3ccc(OC)c(OC)c3)cc2)s1,0,40µM,0,0,0
CC(C)(C)C(=O)NCCc1csc2nc(-c3ccc(F)cc3)nn12,-,0,0,-,-
COc1ccc(C(C)=O)cc1COC(=O)Cc1cc(OC)c(OC)c(OC)c1,0,11µM,?,0,0
Cc1ccc(CC(=O)O/N=C(\N)c2ccncc2)cc1,0,0,0,0,-
COc1ccc(OC)c(/C=N/NC(=O)c2ccc(Cn3cc([N+](=O)[O-])cn3)o2)c1,0,0,?,40µM,0
COc1ccc(-n2sc3ccc(F)cc3c2=O)cc1,10µM,0,0,0,-
CN(C(=O)c1ccccc1Cl)c1ccccc1,0,0,?,0,0
O=C(O)Cc1ccc(C(=O)CSc2ccccc2)s1,0,20µM,0,?,0
Cc1csc(N/N=C\c2cccnc2)n1,0,22µM,0,0,?
Cc1cc(C)c2ccc3c(C)c(C)n(C)c3c2n1,0,0,0,0,0
O=C(CSc1nc2c(c(=O)n1-c1ccc(F)cc1)SCC2)NCc1ccco1,0,40µM,0,0,0
CC1CCCC(NC(=O)NC(=O)COC(=O)C2=NN(c3ccccc3)C(=O)CC2)C1C (stereo not given),0,0,?,0,-
COc1ccc(NC(=S)N2CCCC2)cc1,0,0,0,0,0
COC(=O)c1ccccc1NC(=O)Cn1c(CCC(=O)O)ccc1-c1cccs1,0,50µM,0,0,0
CC1Cc2cc(/C(O)=C3\C(=O)C(=O)N(Cc4ccncc4)C3c3ccccc3F)ccc2O1 (stereo not given),0,0,0,0,-
SMILES,RE007 growth inh,Sm TGR block,AmpC inh detg,AmpC no deterg,Giardia FBPA inh
O=C(CC1C(=O)NCCN1Cc1ccc(Cl)c(F)c1)NCCc1cccnc1 (stereo not given),0,45µM,0,0,0
CCOC(=O)c1ccccc1Nc1cn(C(C)=O)c2ccccc12,0,0,0,0,0
CN(C)c1cccc(C(=O)OCc2cc(=O)oc3cc(O)ccc23)c1,0,0,0,18µM,0
Cc1ccc(C)c(-c2nnc(NC(=O)c3ccc([N+](=O)[O-])o3)o2)c1,0,35µM,0,0,-
CC(C)CC(=O)Nc1cc2c3c(c1)C(C)C(=O)N3CCC2 (stereo not given),0,0,0,0,0
CSc1ccccc1C(=O)NC1CCCCCC1,?,0,0,0,0
CC(=O)NC(N(C#N)c1nc(Cl)nc(N(C)C)n1)C(Cl)(Cl)Cl (stereo not given),0,40µM,0,0,0
CCOC(=O)N1CCC(NC(=O)CSCc2nc(-c3ccc(OCC)cc3)oc2C)CC1,0,0,0,0,-
O=C(Nc1ccc(Cl)cc1F)c1cccc2ccccc12,0,0,?,0,0
Cc1ccc(CN(C(=O)c2ccccc2F)c2ccccn2)o1,-,45µM,0,-,-
CCOc1cc(C(C(=O)NCC2CCCO2)N(C(=O)Cn2nnc3ccccc32)c2ccc(OC)c(OC)c2)ccc1O (stereo not given),0,32µM,0,0,0
Cc1cc(Nc2ccccc2)nc2cc(O)ccc12,0,0,0,0,0
O=C(O)c1ccc(CN(c2ccccn2)S(=O)(=O)c2ccccc2)cc1,0,0,0,0,0
CS(=O)(=O)Nc1ccc(C(=O)NCCSCc2ccco2)cc1,0,?,0,?,0
O=C(Nc1ccc(C(=O)N2CCCC2)cc1)C1CC1,0,-,-,-,-
O=C(NC1=NCCS1)C1CCN(S(=O)(=O)c2ccc(Cl)cc2)CC1,0,50.1µM,0,0,-
CC(Cl)C(=O)N1c2ccccc2CCc2ccccc21 (stereo not given),0,0,?,0,0
Cc1cc(C)nc(Sc2ncnc(N)c2[N+](=O)[O-])n1,0,4µM,0,0,0
CCC(=O)Nc1ccc(C)cc1-c1nc2ccccc2n(C(C)C(=O)Nc2ccccc2CC)c1=O (stereo not given),-,0,0,-,-
O=C(CN1CCCC1)Nc1ccc(OC(F)(F)F)cc1,0,0,0,0,?
CN(CCC1CCOCC1)C(=O)CC1C(=O)NCCN1Cc1c(F)cccc1Cl (stereo not given),0,45µM,?,0,0
COC(=O)c1ccc(COc2cccnc2[N+](=O)[O-])cc1,0,0,0,0,0
O=C(NNC(=S)Nc1ccc(Cl)c(Cl)c1)c1cccc([N+](=O)[O-])c1,0,0,0,0,0
COC(=O)C1=C(C)NC(C)=C(C(=O)OC)C1c1ccc(-c2cccc(Cl)c2Cl)o1,0,?,0,0,0
O=C1NC(=O)N(Cc2ccco2)C(=O)/C1=C/c1ccc(-c2cccc([N+](=O)[O-])c2)o1,0,40µM,?,35µM,0
N#CC(C#N)=C1C=CC=CN1/C(=C\c1ccccc1)C(=O)c1cccs1,0,0.28µM,0,0,0
COc1ccc(S(=O)(=O)N2CCCN(CC(=O)C(C)(C)C)CC2)cc1,0,10µM,0,0,0
CCOC(=O)N1CCC(NC(=O)CSCc2nc(-c3sccc3C)oc2C)CC1,0,40µM,0,0,0
O=C(Cc1ccccc1)NC1CCN(S(=O)(=O)c2cccc(F)c2)CC1,0,0,?,0,0

# Compound activity (PubChem BioAssay)
